This is a sample that favours compounds with a hit; in the whole collection about 27% have one here.
CYP2C19 act: cytochrome P450 2C19 (human) activation; P33261; recombinant CYP2C19, luciferin-H EGE luminescence; stronger effect = higher value; 0 = fully inhibited enzyme, 1 = untreated enzyme; activation factor at 5 µM; 96,000 tested, under 10 active; AID 1025;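 active = activation factor of at least 2 at 5 µM in the primary screen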;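 also: 0 = wells with 2.5 mM tranylcypromine and 1 = vehicle-only wells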
CYP2C9 activ: increases human cytochrome P450 2C9 activity; recombinant CYP2C9, luciferin-H conversion, luminescence; stronger effect = higher value; factor 1 = untreated enzyme, 0 = blocked; 1.4% of 96,000 active; activation factor at 5 µM; P11712;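 active = activation factor of 2 or more for CYP2C9 at a 5 µM dose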;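 also: 0 = sulfaphenazole-blocked wells and 1 = vehicle-only wells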
CYP2C19 inh: human CYP2C19 inhibition | AID 778 | 21% of 96,000 active | CYP2C19 Supersomes, luciferin-H EGE luminescence, 30 min | inhibition, % at 5 µM | P33261;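 active = CYP2C19 inhibition above a set limit at 5 µM in the primary screen, cut at about 50% in these data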;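 also: plate controls were negative control wells for no effect and 2.5 mM tranylcypromine positive control for full effect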
Cav3 T inh: blocks human Cav3.2 T-type calcium channel; O95180; Cav3.2-expressing cells, Fluo-4 calcium fluorescence FDSS; stronger effect = lower value; B-score at 10 µM; 4% of 100,000 active; AID 449739;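 active = single-dose well whose peak fluorescence ratio is a statistical outlier from its plate by either plate-standardised score or position-corrected B-score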
CYP2C9 inh: human CYP2C9 inhibition; P11712; CYP2C9 Supersomes, luciferin-H conversion, luminescence; inhibition, % at 5 µM; 20% of 96,000 active; AID 777;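 active = blocking of liver enzyme CYP2C9 beyond about 50% at 5 µM, limit read from the data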
Pyk2 oligo antag: blocks oligomerization of human Pyk2 in cells | Q14289 | Q293 cells, Pyk2 FERM NanoBiT luminescence; stronger effect = lower value | z-score (the deposit names both 25 µM and 10 µM) | 0.83% of 99,000 active | AID 1347419;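 active = Z-score of -3 or lower, scaled per plate to the spread of control and sample wells; inactive = z-score above -3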;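 also: negative z-score means lost luminescence so less FERM oligomerization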
Numbers without * were called inactive.

What do the screens show for `COc1ccc(CNC(=O)C(c2ccncc2)N(C(=O)Cc2cccs2)c2ccc(C)cc2)cc1` (stereo not drawn)?
CYP2C19 act: 0.3; CYP2C9 activ: 0.3; CYP2C19 inh: 67*; Cav3 T inh: -3.9; CYP2C9 inh: 69*; Pyk2 oligo antag: -1.2

How did CCCCc1ccc(-c2nc(NC(=O)C3C4CCC(O4)C3C(=O)O)sc2C)cc1 (stereo not drawn) do in these assays?
CYP2C19 act: 0.9; CYP2C9 activ: 1.1; CYP2C19 inh: 6; Cav3 T inh: -0.73; CYP2C9 inh: -8

Results for O=C(c1ccc(Cl)cc1Cl)C1(n2cncn2)Oc2ccccc2C1O (stereo not drawn) ?
CYP2C19 act: 0; CYP2C9 activ: 0.1; CYP2C19 inh: 99*; Cav3 T inh: -2.7; CYP2C9 inh: 93*; Pyk2 oligo antag: -1.4

How did O=C(Cn1nc(Cc2cccnc2)c2ccccc2c1=O)N1CCN(C(=O)c2ccco2)CC1 do in these assays?
CYP2C19 act: 0.9; CYP2C9 activ: 0.5; CYP2C19 inh: 8; Cav3 T inh: 0.15; CYP2C9 inh: 50

Results for CCC(C(=O)NC1CCCC1)N(Cc1ccco1)C(=O)Cn1nnc(-c2ccc(C)cc2)n1 (stereo not drawn) ?
CYP2C19 act: 0.2; CYP2C9 activ: 0.3; CYP2C19 inh: 83*; Cav3 T inh: -3.7*; CYP2C9 inh: 72*; Pyk2 oligo antag: -0.45

What do the screens show for `O=C(CNC(=O)OCc1ccccc1)NCC(=O)N1CCCC1C(=O)OCc1ccccc1` (stereo not drawn)?
CYP2C19 act: 1; CYP2C9 activ: 0.9; CYP2C19 inh: 0; Cav3 T inh: 0.027; CYP2C9 inh: 5; Pyk2 oligo antag: 0.43

How did COc1cc(CO)cc(Br)c1OCC(=O)N1CCCCC1 do in these assays?
CYP2C19 act: 0.8; CYP2C9 activ: 2.2*; CYP2C19 inh: 23; Cav3 T inh: -0.0067; CYP2C9 inh: -118; Pyk2 oligo antag: 0.07

How did Cc1ccc(Sc2ncccc2COC(=O)Nc2c(C)cccc2C)cc1 do in these assays?
CYP2C19 act: 0.8; CYP2C9 activ: 0.7; CYP2C19 inh: 20; Cav3 T inh: -5.5*; CYP2C9 inh: 27; Pyk2 oligo antag: -0.87

How did CC(=O)c1cc(F)c(N2CCN(C(=O)c3ccco3)CC2)cc1C do in these assays?
CYP2C19 act: 0.4; CYP2C9 activ: 0.7; CYP2C19 inh: 60*; Cav3 T inh: -0.25; CYP2C9 inh: 25; Pyk2 oligo antag: 1.5

How did COc1ccc(N(CC(=O)NCc2cccs2)S(=O)(=O)c2c(C)nn(C)c2C)cc1 do in these assays?
CYP2C19 act: 0.3; CYP2C9 activ: 0.7; CYP2C19 inh: 72*; Cav3 T inh: 0.012; CYP2C9 inh: 32

Results for Cn1nc(-c2ccccc2)c(C(O)c2ccccc2C(F)(F)F)c1Cl (stereo not drawn) ?
CYP2C19 act: 0.6; CYP2C9 activ: 0.8; CYP2C19 inh: 36; CYP2C9 inh: 20; Pyk2 oligo antag: 1.2

Results for O=C(NCCC1=CCCCC1)C1CCCN(S(=O)(=O)c2cccc3cccnc23)C1 (stereo not drawn) ?
CYP2C19 act: 0.3; CYP2C9 activ: 3.9*; CYP2C19 inh: 73*; Cav3 T inh: 0.78; CYP2C9 inh: -286

What do the screens show for `Cc1ccc(CS(=O)(=O)Cc2ccc(C(=O)NCc3cccnc3)o2)cc1`?
CYP2C19 act: 0.2; CYP2C9 activ: 0.6; CYP2C19 inh: 76*; Cav3 T inh: 0.18; CYP2C9 inh: 36; Pyk2 oligo antag: -0.54

What do the screens show for `CCC(C)C(NC(=O)OC(C)(C)C)C(=O)NC(C(=O)N1CCCC1C(N)=O)C(C)CC` (stereo not drawn)?
CYP2C19 act: 1; CYP2C9 activ: 1; CYP2C19 inh: 4; Cav3 T inh: -0.46; CYP2C9 inh: -3; Pyk2 oligo antag: 0.08

Results for O=C(NCc1ccc(Cl)cc1)c1cnn2ccccc12 ?
CYP2C19 act: 0.2; CYP2C9 activ: 1; CYP2C19 inh: 76*; Cav3 T inh: 0.15; CYP2C9 inh: -4

Results for COc1cc(C2N(c3ccccc3)CCN2c2ccccc2)cc(OC)c1OC ?
CYP2C19 act: 0.3; CYP2C9 activ: 0.6; CYP2C19 inh: 75*; Cav3 T inh: -3.4; CYP2C9 inh: 41; Pyk2 oligo antag: 0.1

Results for COc1ccnc(N=CNOCc2cccc(Cl)c2Cl)c1C#N ?
CYP2C19 act: 0.4; CYP2C9 activ: 0.9; CYP2C19 inh: 58*; Cav3 T inh: 0.045; CYP2C9 inh: 8; Pyk2 oligo antag: 0.32

How did COC(=O)c1ccc(C2C(C(C)=O)=C(O)C(=O)N2CCO)cc1 (stereo not drawn) do in these assays?
CYP2C19 act: 1; CYP2C9 activ: 1; CYP2C19 inh: 0; Cav3 T inh: 0.58; CYP2C9 inh: 3; Pyk2 oligo antag: 1.4

Results for Fc1ccc(C(c2nnnn2C2CCCC2)N(Cc2ccco2)CC2CCCO2)cc1 (stereo not drawn) ?
CYP2C19 act: 0.6; CYP2C9 activ: 0.9; CYP2C19 inh: 38; Cav3 T inh: -4*; CYP2C9 inh: 13; Pyk2 oligo antag: -1.2

Results for CCOC(=O)N1CCN(C(=O)COc2ccc(Br)cc2Cl)CC1 ?
CYP2C19 act: 0.1; CYP2C9 activ: 0.6; CYP2C19 inh: 86*; Cav3 T inh: -1.5; CYP2C9 inh: 36; Pyk2 oligo antag: 0.18

How did Cc1ccc(OC(=O)CCc2c(C)nc3ncnn3c2C)cc1 do in these assays?
CYP2C19 act: 0.4; CYP2C9 activ: 0.9; CYP2C19 inh: 56*; Cav3 T inh: -1.1; CYP2C9 inh: 10; Pyk2 oligo antag: 1.3

How did CCCCN(Cc1ccccc1)C(=O)C1CCCN(S(=O)(=O)c2cnc[nH]2)C1 (stereo not drawn) do in these assays?
CYP2C19 act: 0.4; CYP2C9 activ: 0.6; CYP2C19 inh: 63*; Cav3 T inh: -0.35; CYP2C9 inh: 36

Results for Cc1cccc(OCCN2CSC(=S)N(C)C2)c1 ?
CYP2C19 act: 0.2; CYP2C9 activ: 0.1; CYP2C19 inh: 79*; CYP2C9 inh: 88*; Pyk2 oligo antag: 0.36

What do the screens show for `O=C(O)CCc1nnc2n(Cc3ccc(F)cc3)c(=O)c3ccccc3n12`?
CYP2C19 act: 1; CYP2C9 activ: 1; CYP2C19 inh: -2; Cav3 T inh: 0.57; CYP2C9 inh: -1

Results for CC(C)CCSc1nc2c(c(=O)[nH]c(=O)n2C)n1CCc1ccccc1 ?
Pyk2 oligo antag: -0.22

What do the screens show for `COc1cc(-n2nc(C)c3c2OC(N)=C(C#N)C3c2ccccc2)c(Cl)c(Br)c1O` (stereo not drawn)?
CYP2C19 act: 0; CYP2C9 activ: 0; CYP2C19 inh: 99*; Cav3 T inh: -1.5; CYP2C9 inh: 99*; Pyk2 oligo antag: -2

Results for COc1cc(C(=O)NCc2ccco2)c(Br)c(OC)c1OC ?
CYP2C19 act: 0.6; CYP2C9 activ: 1.1; CYP2C19 inh: 39; Cav3 T inh: 0.14; CYP2C9 inh: -13; Pyk2 oligo antag: 1.9

Results for COc1ccc(-c2nc(-c3ccccc3)c(-c3cc([N+](=O)[O-])ccc3C)[nH]2)cc1O ?
CYP2C19 act: 0.2; CYP2C9 activ: 0.3; CYP2C19 inh: 77*; Cav3 T inh: 0.23; CYP2C9 inh: 74*; Pyk2 oligo antag: -1.8

How did CN(C)C(=O)CSc1nnc2sc3ccccc3n12 do in these assays?
CYP2C19 act: 1; CYP2C9 activ: 1.3; CYP2C19 inh: 2; CYP2C9 inh: -32; Pyk2 oligo antag: 0.4

Screening results as filed in PubChem BioAssay.
